Assay [1] has as its system Wnt5a (protein binding on small-molecule microarray). Kind of assay: Wnt5a binders on small-molecule microarray, primary screen, biophysical, 635/667 nm fluorescence (AID 1142).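 Further: fluorescence read at 667 nm with signal to noise per printed feature.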 The following applies: 635 nm fluorescence, higher = more signal.
A short description of assay [2]: cell viability in Huh7 cells, primary screen, cytotoxicity control for HCV replication inhibitor project, CellTiter-Glo luminescence, basal, 48 h (AID 1143).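 Further: Huh7 hepatoma cells carrying a hepatitis C replication reporter with no stimulus; test concentration not given here.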 The following applies: Huh7 HCV replicon, higher = more signal, called active from +8 up or from −8 down. In general terms: ATP-based viability assays read luminescence as a measure of living cells.
A short description of assay [3]: P. aeruginosa biofilm formation inhibitors, primary screen, PAO1 strain, BacTiter-Glo luminescence, LB-PBS (AID 1144). The following applies: 12 h, higher = more signal.
A short description of assay [4]: CREB reporter modulators without forskolin, primary screen, cell-based, PC12, CRE-LacZ reporter, unstimulated (AID 1145). Conditions: no forskolin, luminescence, 4.5 h, higher = more signal, called active from +8 up or from −8 down.
Assay [5] can be described thus: CREB reporter modulators under forskolin, primary screen, cell-based, PC12, CRE-LacZ reporter, forskolin-stimulated (AID 1146).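 Further: PC12 cells with 6xCRE LacZ reporter stimulated by forskolin 10 µM; beta-galactosidase reporter signal reflecting CREB driven transcription.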 The following applies: luminescence, 4.5 h, higher = more signal, called active from +8 up or from −8 down.
In assay [6] the target is Streptavidin (Streptomyces avidinii) (UniProt P22629). Nature of the assay: streptavidin binders on small-molecule microarray, primary screen, artefact control for SMM compound annotation, biophysical, 635/667 nm fluorescence (AID 1147).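 Further: signal reflects streptavidin binding to arrayed compounds as a control protein.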 The following applies: streptavidin binding, higher = more signal.
Streptavidin (Streptomyces avidinii), sequence (P22629 whole entry, looked up): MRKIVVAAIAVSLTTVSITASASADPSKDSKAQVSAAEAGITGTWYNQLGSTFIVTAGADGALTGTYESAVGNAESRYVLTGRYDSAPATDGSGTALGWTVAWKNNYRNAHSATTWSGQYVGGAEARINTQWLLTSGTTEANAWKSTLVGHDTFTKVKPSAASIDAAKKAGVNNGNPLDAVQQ
The nature of assay [7]: small-molecule binders of probe aInhba, primary screen, biochemical, small-molecule microarray, 635/667 nm fluorescence (AID 1148).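 Further: score merges 667nm spot fluorescence with signal-to-noise for antibody binding to printed compounds.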 The following applies: higher = more signal.
Assay [8] has as its target Torsin-1A (Homo sapiens) (UniProt O14656). Nature of the assay: torsin A binders from cell lysate, primary screen, small-molecule microarray, wild-type, 635/667 nm (AID 1149). Conditions: COS7 hTOR1A-WT lysate, 635 nm fluorescence, higher = more signal.
The target is the same in assay [9]. Kind of assay: small-molecule binders of mutant TOR1A in lysate, primary screen, cell lysate, small-molecule microarray, COS7 lysate, 635/667 nm fluorescence (AID 1150).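 Further: score pools 667 nm emission and signal to noise measuring lysate protein binding.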 The following applies: COS7 hTOR1A mutant lysate, 635 nm fluorescence, higher = more signal.
In assay [10] the test system is Sonic hedgehog protein (Shh). Kind of assay: small-molecule binders of Shh protein, primary screen, biochemical, small-molecule microarray, 635/667 nm fluorescence (AID 1151).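 Further: Shh protein binding to compounds spotted on small-molecule microarray slides; score combines spot fluorescence intensity with signal-to-noise across triplicate slides.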 The following applies: small-molecule microarray binding, 635 nm fluorescence; higher = more signal.
The nature of assay [11]: E. coli DRC41 culture turbidity changes, primary screen, E. coli filamentation inducer project, strain DRC41, OD650, 48 h (AID 1152).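 Further: E. coli MC1000 strain DRC41 lacking acrAB efflux pump and sulA.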 Conditions: E. coli DRC41 (acrAB sulA), higher = more signal, called active from +8 up or from −8 down.
Assay [12] can be described thus: small-molecule binders of probe aLefty1, primary screen, biochemical, small-molecule microarray, 635/667 nm fluorescence (AID 1153).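 Further: score merges spot fluorescence with signal-to-noise ratio from the scanned slide images.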 The following applies: higher = more signal.
Assay [13] in a line: PSAC antagonists in infected red cells, primary screen, cell-based, P. falciparum Indochina, OD700, 1 h (AID 1154). The following applies: P. falciparum Indochina infected RBC osmotic lysis, higher = more signal, called active from +8 up or from −8 down.
Assay [14] is described as follows: PSAC antagonists in infected red cells, primary screen, cell-based, P. falciparum Indochina, OD700, 2 h (AID 1155).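 Further: lysis reports solute entry through the parasite surface anion channel PSAC; channel blockers reduce lysis of infected cells.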 The following applies: P. falciparum Indochina infected erythrocytes, osmotic lysis OD700; higher = more signal, called active from +8 up or from −8 down.
The nature of assay [15]: osmotic lysis modulators in infected erythrocytes, primary screen, PSAC antagonist project, cell-based, P. falciparum Indochina, OD700, 3 h (AID 1156). Conditions: higher = more signal, called active from +8 up or from −8 down.
Assay [16] is described as follows: PSAC antagonists in infected red cells, primary screen, cell-based, P. falciparum Indochina, OD700, 18 h (AID 1157). Conditions: P. falciparum Indochina infected erythrocytes, osmotic lysis OD700, 18 h; higher = more signal, called active from +8 up or from −8 down.
Assay [17] can be described thus: modulators of S6 phosphorylation in cells, primary screen, cell-based, A549, cytoblot, luminescence, serum-stimulated (AID 1158).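 Further: serum-stimulated A549 lung adenocarcinoma cells; signal is phosphorylated S6 detected by cytoblot immunostaining with HRP secondary.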 The following applies: A549 phospho-S6 cytoblot, 5 h, higher = more signal.
The target in assay [18] is NADPH oxidase 2 (Homo sapiens) (UniProt P04839). Nature of the assay: NOX2-dependent H2O2 signal modulators, primary screen, NOX inhibitor project, cell-based, HEK293-NOX2, PMA-stimulated, Amplex Red fluorescence (AID 1159). Further: test concentration not given here. The following applies: 45 min, higher = more signal, called active from +8 up or from −8 down.
NADPH oxidase 2 (Homo sapiens), sequence (P04839 whole entry, looked up): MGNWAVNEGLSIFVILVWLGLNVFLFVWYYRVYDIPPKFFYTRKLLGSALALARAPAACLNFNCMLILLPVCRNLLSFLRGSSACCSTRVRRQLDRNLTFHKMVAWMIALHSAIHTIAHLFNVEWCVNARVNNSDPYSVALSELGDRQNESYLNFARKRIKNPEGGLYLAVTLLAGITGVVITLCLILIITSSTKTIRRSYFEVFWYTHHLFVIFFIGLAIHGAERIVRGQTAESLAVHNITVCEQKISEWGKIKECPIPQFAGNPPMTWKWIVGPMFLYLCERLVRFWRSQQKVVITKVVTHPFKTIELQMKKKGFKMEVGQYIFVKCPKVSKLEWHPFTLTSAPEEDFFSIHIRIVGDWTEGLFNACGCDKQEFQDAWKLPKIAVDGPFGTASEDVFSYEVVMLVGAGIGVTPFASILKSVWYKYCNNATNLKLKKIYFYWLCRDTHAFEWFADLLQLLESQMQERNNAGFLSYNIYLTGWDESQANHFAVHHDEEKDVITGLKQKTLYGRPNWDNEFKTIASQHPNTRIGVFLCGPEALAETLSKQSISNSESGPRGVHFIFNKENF
The target of assay [19] is NADPH oxidase 4 (Homo sapiens) (UniProt Q9NPH5). Nature of the assay: NOX4-dependent H2O2 signal modulators, primary screen, NOX inhibitor project, cell-based, HEK293-NOX4, tetracycline-induced, Amplex Red fluorescence (AID 1160). Conditions: 45 min, higher = more signal, called active from +8 up or from −8 down.
NADPH oxidase 4 (Homo sapiens), sequence (Q9NPH5 whole entry, looked up): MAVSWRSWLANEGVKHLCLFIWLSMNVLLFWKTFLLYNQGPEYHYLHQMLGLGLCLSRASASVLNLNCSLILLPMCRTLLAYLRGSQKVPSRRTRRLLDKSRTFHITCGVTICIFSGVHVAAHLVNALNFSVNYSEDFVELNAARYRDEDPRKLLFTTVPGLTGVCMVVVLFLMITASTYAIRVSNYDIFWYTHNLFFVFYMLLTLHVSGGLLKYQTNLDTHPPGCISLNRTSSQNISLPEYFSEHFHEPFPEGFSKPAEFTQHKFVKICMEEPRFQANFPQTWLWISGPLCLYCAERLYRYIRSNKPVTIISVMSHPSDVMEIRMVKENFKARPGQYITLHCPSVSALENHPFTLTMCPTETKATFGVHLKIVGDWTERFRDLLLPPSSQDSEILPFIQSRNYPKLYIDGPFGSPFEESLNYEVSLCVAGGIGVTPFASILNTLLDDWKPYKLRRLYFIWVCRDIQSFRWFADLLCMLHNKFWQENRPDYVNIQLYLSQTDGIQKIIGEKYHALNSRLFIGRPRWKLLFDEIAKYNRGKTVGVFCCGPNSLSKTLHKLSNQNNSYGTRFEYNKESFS
Assay [20] concerns the target NADPH oxidase 5 (Homo sapiens) (UniProt Q96PH1). Kind of assay: NOX5-dependent H2O2 signal modulators, primary screen, NOX inhibitor project, cell-based, HEK293-NOX5, Amplex Red fluorescence (AID 1161). The following applies: HEK293-NOX5, ionomycin, 45 min, higher = more signal.

Active and inactive are the calls of the source. Unless noted, how the calls were made is not given here.

NADPH oxidase 5 (Homo sapiens), sequence (Q96PH1 whole entry, looked up): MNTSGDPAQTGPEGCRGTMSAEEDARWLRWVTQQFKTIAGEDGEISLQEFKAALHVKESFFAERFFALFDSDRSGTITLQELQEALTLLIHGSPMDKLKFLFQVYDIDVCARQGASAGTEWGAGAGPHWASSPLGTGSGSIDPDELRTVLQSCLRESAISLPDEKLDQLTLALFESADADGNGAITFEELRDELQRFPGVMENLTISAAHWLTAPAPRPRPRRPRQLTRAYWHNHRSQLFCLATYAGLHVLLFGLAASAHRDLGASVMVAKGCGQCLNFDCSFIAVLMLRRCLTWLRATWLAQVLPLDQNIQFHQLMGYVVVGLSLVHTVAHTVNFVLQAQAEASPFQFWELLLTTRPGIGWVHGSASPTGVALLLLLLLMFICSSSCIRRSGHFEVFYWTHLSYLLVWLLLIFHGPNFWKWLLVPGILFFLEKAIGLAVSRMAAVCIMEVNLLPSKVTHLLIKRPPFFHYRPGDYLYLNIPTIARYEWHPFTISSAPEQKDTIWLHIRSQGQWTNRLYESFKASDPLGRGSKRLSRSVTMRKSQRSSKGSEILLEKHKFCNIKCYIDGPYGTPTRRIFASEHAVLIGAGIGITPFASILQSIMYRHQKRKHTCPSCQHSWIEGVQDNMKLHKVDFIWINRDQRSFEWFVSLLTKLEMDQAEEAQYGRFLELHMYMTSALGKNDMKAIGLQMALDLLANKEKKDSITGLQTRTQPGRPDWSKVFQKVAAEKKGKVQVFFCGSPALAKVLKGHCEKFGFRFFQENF
Torsin-1A (Homo sapiens), sequence (O14656 whole entry, looked up): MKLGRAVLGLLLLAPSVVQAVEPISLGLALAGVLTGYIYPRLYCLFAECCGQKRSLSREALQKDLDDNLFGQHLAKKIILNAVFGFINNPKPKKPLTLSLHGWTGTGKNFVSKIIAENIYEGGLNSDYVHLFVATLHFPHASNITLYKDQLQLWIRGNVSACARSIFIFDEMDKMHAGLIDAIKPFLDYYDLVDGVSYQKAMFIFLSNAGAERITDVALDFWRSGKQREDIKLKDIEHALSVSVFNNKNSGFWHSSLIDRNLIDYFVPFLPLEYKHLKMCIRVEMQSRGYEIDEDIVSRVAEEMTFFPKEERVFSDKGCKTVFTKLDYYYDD

In the case of `CN(C)C(=O)[C@]1(Cc2ccccc2)N=C(c2ccc(OCCCO)cc2)O[C@@H]1c1ccccc1CN=[N+]=[N-]`, the composite z-score worked out at 0.552 in assay [1]; 1.34 in [6]; 0.136 in [7]; 1.12 in the assay with Torsin-1A (Homo sapiens) [8]; 0.737 in the assay with Torsin-1A (Homo sapiens) [9]; 0.0325 in assay [10]. The same compound registered a composite z-score in [12] of 0.313. Besides, the z-score was -3.95 (inactive) in [2]; -0.754 (inactive) in assay [3]; -0.655 (inactive) in assay [4]; 2.45 (inactive) in assay [5]; 0.631 (inactive) in [11]; 27.3 (active) in assay [13]. Also, the z-score in assay [14] is 17.5 (active); in assay [15] it was 1.11 (inactive); in [16], 2.14 (inactive); in assay [17], 0.0358; in [18] it was -3.22 (inactive); in [19] it was -0.846 (inactive). This compound returned a z-score in assay [20] of -1.24.
Regarding `CC(C)=CCCC=C(C)C(O)C1C=CC2C(=O)N(c3ccccc3)C(=O)C2N1Nc1ccc(C#N)cc1` (stereo not given), the composite z-score in [1] turned out to be 0.218; in [6] it was 0.555; in [7], 0.0841; with Torsin-1A (Homo sapiens) [8], 0.0747; with Torsin-1A (Homo sapiens) [9] it was 0.536; in [10], 0.335. Also, in assay [12], the composite z-score came out at 0.304. Moreover, the z-score was -2.81 (inactive) in [2]; -1.21 (inactive) in [3]; 1.39 (inactive) in [4]; -0.35 (inactive) in assay [5]; -0.817 (inactive) in [11]; 15.5 (active) in assay [13]. The z-score is 1.88 (inactive) in [14]; 0.918 (inactive) in assay [15]; -1.08 (inactive) in [16]; 0.0382 in assay [17]; -1.88 (inactive) in [18]; -1.6 (inactive) in [19]. The same compound registered a z-score in assay [20] of -0.882.
As for `O=C1C2C=CC(C(O)c3ccc([N+](=O)[O-])cc3)N(Nc3ccccc3F)C2C(=O)N1c1ccccc1` (stereo not given), the composite z-score was 0.164 in [1]; 0.428 in assay [6]; 0.0028 in [7]; 0.16 in the assay with Torsin-1A (Homo sapiens) [8]; 0.52 with Torsin-1A (Homo sapiens) [9]; -0.449 in assay [10]. The compound further registered a composite z-score in [12] of 0.0625. For the same compound, the z-score in [2] is -0.631 (inactive); in assay [3], -0.242 (inactive); in [4], 0.743 (inactive); in assay [5] it was 0.402 (inactive); in assay [11], -1.36 (inactive); in assay [13], 9.91 (active). Besides, the z-score was 0.885 (inactive) in assay [14]; 0.458 (inactive) in [15]; 0.586 (inactive) in assay [16]; -0.888 in assay [17]; -2.54 (inactive) in [18]; -4.13 (inactive) in [19]. In assay [20], this compound gave a z-score of -3.11.
In the case of `C[C@@H]1ON(c2ccc(I)cc2)[C@H](c2cccc(NC(=O)OCC3c4ccccc4-c4ccccc43)c2)[C@H]1C(=O)N1C(=O)OC[C@H]1Cc1ccccc1`, the composite z-score in assay [1] is 0.0217; in [6], 0.226; in [7], -0.0893; with Torsin-1A (Homo sapiens) [8] it was 0.579; with Torsin-1A (Homo sapiens) [9], -0.0059; in [10], 0.851. In addition, the composite z-score in assay [12] worked out at 0.185. Also, the z-score in assay [2] was -0.659 (inactive); in assay [3], -0.215 (inactive); in assay [4], 2.13 (inactive); in assay [5] it was -0.0677 (inactive); in assay [11], 1.26 (inactive); in [13], -0.261 (inactive). The z-score in assay [14] was 0.755 (inactive); in [15], 0.0181 (inactive); in [16] it was 0.0584 (inactive); in assay [17], -0.447; in assay [18] it was -0.143 (inactive); in [19], -2.58 (inactive). The compound further had a z-score in assay [20] of -2.6.
In the case of `O=C1O[C@@H](c2ccccc2)[C@@H](c2ccccc2)N2[C@@H](c3ccccc3OCCO)[C@]3(C(=O)Nc4ccc(C#CCCO)cc43)[C@@H](C(=O)NC[C@H](O)c3ccccc3)[C@H]12`, the composite z-score in assay [1] stood at 0.381; in assay [6], 1.63; in [7] it was 1.17; with Torsin-1A (Homo sapiens) [8], 1.49; with Torsin-1A (Homo sapiens) [9], 1.86; in [10] it was 1.94. For the same compound, the composite z-score in assay [12] is 1.63. For the same compound, the z-score is -0.908 (inactive) in assay [2]; 0.191 (inactive) in [3]; -0.402 (inactive) in [4]; 0.717 (inactive) in assay [5]; 0.54 (inactive) in [11]; 1.54 (inactive) in assay [13]. Also, the z-score is 0.913 (inactive) in assay [14]; -1.33 (inactive) in assay [15]; 1.28 (inactive) in [16]; -0.471 in assay [17]; 1.59 (inactive) in [18]; 0.462 (inactive) in [19]. The compound also showed a z-score in assay [20] of 0.689.

The values are drawn from PubChem BioAssay.
